Measured values reported in PubChem BioAssay AID602438 (Sanford-Burnham Center for Chemical Genomics, 2012).
Screen size: about 360,000 compounds; about 3,100 (0.86%) were called active.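 How the source made its calls: active means inhibition or corrected inhibition above about 18%, plus a signal ratio from 0.5 to 1.5 (limit read from the data, passing the limit was not always enough); inactive means the rest.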 What follows is part of a selection rich in actives, with near analogues and random picks from the rest.

Biological target: Neuropilin-1 (Homo sapiens) (UniProt O14786)
Experiment: NRP-1/CendR peptide interaction modulators – biochemical, fluorescence polarization, uHTS, primary screen (AID 602438)
Conditions: FAM-RPARPAR peptide binding to NRP-1, fluorescence polarization; at 25 µM; stronger effect = higher value

Chain of Neuropilin-1 (Homo sapiens) (O14786 whole entry, looked up): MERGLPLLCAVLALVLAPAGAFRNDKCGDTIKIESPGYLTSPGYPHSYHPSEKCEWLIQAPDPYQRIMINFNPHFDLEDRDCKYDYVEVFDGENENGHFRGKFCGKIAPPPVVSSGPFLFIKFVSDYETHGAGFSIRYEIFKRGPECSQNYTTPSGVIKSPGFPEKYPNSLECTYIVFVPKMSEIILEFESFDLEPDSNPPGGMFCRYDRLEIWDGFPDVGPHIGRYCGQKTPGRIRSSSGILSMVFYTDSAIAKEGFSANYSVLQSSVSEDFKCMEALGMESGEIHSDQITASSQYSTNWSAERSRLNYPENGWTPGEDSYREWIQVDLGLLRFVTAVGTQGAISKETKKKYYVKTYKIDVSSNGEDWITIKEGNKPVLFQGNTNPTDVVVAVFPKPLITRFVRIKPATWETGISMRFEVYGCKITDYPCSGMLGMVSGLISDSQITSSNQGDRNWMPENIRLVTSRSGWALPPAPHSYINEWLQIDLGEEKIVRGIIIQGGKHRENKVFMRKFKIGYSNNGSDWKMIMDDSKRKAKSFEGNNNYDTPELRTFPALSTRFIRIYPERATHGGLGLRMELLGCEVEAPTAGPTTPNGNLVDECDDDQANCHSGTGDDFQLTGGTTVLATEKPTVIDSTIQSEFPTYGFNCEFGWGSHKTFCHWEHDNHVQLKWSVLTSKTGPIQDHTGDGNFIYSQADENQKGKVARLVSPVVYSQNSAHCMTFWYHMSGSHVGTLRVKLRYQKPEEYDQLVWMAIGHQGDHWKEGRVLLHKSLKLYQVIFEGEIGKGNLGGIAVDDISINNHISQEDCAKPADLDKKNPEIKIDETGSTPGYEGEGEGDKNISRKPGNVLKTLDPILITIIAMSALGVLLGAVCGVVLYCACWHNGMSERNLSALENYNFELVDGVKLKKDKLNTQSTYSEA

SMILES | inhibition
COc1ccc(NS(=O)(=O)c2ccc(Oc3c(C#N)cccc3C#N)cc2)cc1 | 6.6% (inactive)
COc1ccc2c(c1)C(NS(=O)(=O)OCC(Cl)(Cl)Cl)CCC2 (stereo not drawn) | 20.7% (active)
O=C1CCN(CCCc2ccccc2)CCN1CCO | 5.5% (inactive)
COc1ccc(CN2C3CCCC2CC(NC(=O)c2cccc(F)c2)C3)cc1 (stereo not drawn) | -2.7% (inactive)
CN(C)C(=S)N=c1ssc(=S)n1Cc1ccco1 | -2.5% (inactive)
CC(OC(=O)c1ccc([N+](=O)[O-])cc1)C(=O)NCC1CCCCC1 (stereo not drawn) | 23.5% (active)
CCNC(=S)N(CCc1c(C)[nH]c2ccc(C)cc12)Cc1ccco1 | -23.4% (inactive)
Cc1nnc(SCC(=O)NC(=O)NC2CCCC2)n1N | 30.1% (active)
Cc1ccc(-c2ccc(C3=CC(=O)CC(C)(C)C3=O)cc2)cc1 | 4.5% (inactive)
COc1cc(/C=C/C2=CC(C)(C)NC(=S)N2)cc(OC)c1OC | 3.9% (inactive)
COc1ccc(CCc2nc(-c3cccs3)no2)cc1 | -5.8% (inactive)
Cn1c(N)c(C(=O)COC(=O)/C=C/c2cccc(C(F)(F)F)c2)c(=O)n(C)c1=O | 4.9% (inactive)
Cc1nc(-c2ccc(F)cc2)c(CC(=O)N(C)CC(=O)Nc2c(C)cccc2C)s1 | -11.9% (inactive)
O=C(C1CCCN1S(=O)(=O)c1ccc(Br)cc1)N1CCOCC1 (stereo not drawn) | 6.9% (inactive)
O=C(CP(=O)(c1ccccc1)c1ccccc1)N1CCOCC1 | 12.2% (inactive)
C[C@H]1CN([C@@H](C)CO)C(=O)Cc2cc(NC(=O)Cc3ccccc3)ccc2O[C@H]1CN(C)S(=O)(=O)c1cccs1 | 0.6% (inactive)
Cc1cccc(C)c1NC(=O)C1(N(C(=O)c2ccccn2)c2ccc(O)cc2)CCCCC1 | -2.4% (inactive)
Cc1cc(N=CC2=C(O)CCCC2=O)no1 | 10.1% (inactive)
CC1CC(C)CN(S(=O)(=O)c2ccc(C(=O)NN3CCOCC3)cc2)C1 (stereo not drawn) | -2.9% (inactive)
COc1ccc(OC)c(S(=O)(=O)NCCC(C)C)c1 | 6.4% (inactive)

SMILES | inhibition
C=C1C(=O)OC2C1CCC(C)=CCCC1(C)OC21 (stereo not drawn) | -0.7% (inactive)
CSc1nnnn1-c1c(C)cc(C)cc1C | 9.3% (inactive)
Cc1ccc(S(=O)(=O)NNC(=O)Nc2cccc3ccccc23)cc1 | 1.8% (inactive)
CCOC(=O)C1=CC[C@@H](c2ccccc2)N(S(=O)(=O)c2ccc(C)cc2)[C@H]1c1cccc(OC)c1 | 26% (active)
COCC1CCCN(C(=O)c2ccc3oc(C(C)C)nc3c2)C1 (stereo not drawn) | -5.1% (inactive)
CSCC[C@H](NC(=O)CCCn1nnc2ccccc2c1=O)C(=O)O | -1.8% (inactive)
CC1(C(=O)Nc2ccc3c(c2)OCCO3)CSCC(=O)N1CCOc1ccccc1 (stereo not drawn) | -11.3% (inactive)
COC(C[C@@H](O)C[C@@H](O)[C@H](C)OCc1ccccc1)OC | 17.1% (inactive)
Cc1ccc(CC2CC(=O)N(c3nc(C)cc(C)n3)C2=O)cc1 (stereo not drawn) | 13.2% (inactive)
Cc1cc(Cl)c2oc(C(=O)NC(C)c3ccncn3)c(C)c2c1 (stereo not drawn) | 1.3% (inactive)
Cc1cccc(C(=O)Nc2ccccc2C(=O)NCc2cccnc2)c1 | 3.7% (inactive)
COc1ccc(OC)c(S(=O)(=O)Nc2c(C)nn(C)c2C)c1 | 16.5% (active)
COc1cc(OC)cc(C(=O)N[C@H](C(=O)NNC(=O)c2ccc(Br)cc2)C(C)C)c1 | 22.8% (active)
CC1=C(C(N)=O)C(c2sccc2C)n2nnnc2N1 (stereo not drawn) | -5.6% (inactive)
COc1ccc(O)c(/C=N/N=C/c2cccc([N+](=O)[O-])c2)c1 | 6.7% (inactive)
COc1ccc(CC(=O)OC(C)C(=O)Nc2ccc(S(N)(=O)=O)cc2)cc1 (stereo not drawn) | -4.6% (inactive)
O=C(OCc1ccccc1)N1CCC2CC1c1cc(N3CCN(S(=O)(=O)c4cc(Cl)cc(Cl)c4)CC3)ccc12 (stereo not drawn) | 7.8% (inactive)
COC(=O)c1c(CCl)noc1C(=O)NC(C)C | 28.8% (active)
N#Cc1cccc(CN2CCC(=O)N(CCO)CC2)c1 | 21.1% (active)
CCCCN(C)CCNC(=O)C1CCCN(S(=O)(=O)c2cccc3nsnc23)C1 (stereo not drawn) | -1.2% (inactive)

SMILES | inhibition
Cc1noc(C)c1CSc1nnc2ccc3ccccc3n12 | 10.5% (inactive)
COc1cccc(OC)c1C(=O)N1CCN(Cc2cccnc2)CC1 | 1.8% (inactive)
CC1CCCN(C(=O)c2ccc3c(c2)C(=O)N(CCC2=CCCCC2)C3=O)C1 (stereo not drawn) | 9.2% (inactive)
COc1ccc(C(=O)NC2CC(C)(C)NC(C)(C)C2)cc1OC | -3.8% (inactive)
CC(=O)N1c2ccc(S(=O)(=O)N3CCC(C(=O)NC4CCCC(C)C4C)CC3)cc2CC1C (stereo not drawn) | 1.3% (inactive)
Cc1cc(=O)oc2c(C)c(OCC(=O)NCCc3ccc(S(N)(=O)=O)cc3)ccc12 | -18.3% (inactive)
COC(=O)CCCC1=CC2=CC(=O)C(C)(OC(=O)c3cccs3)C(=O)C2=CN1c1cccc(C#N)c1 (stereo not drawn) | -18.7% (inactive)
CC(NC(=O)c1cc2cc(Cl)ccc2oc1=N)c1ccccc1 (stereo not drawn) | -11% (inactive)
CC1CCCCN1CCCNC(=O)Cn1ncc2c([nH]c3ccccc32)c1=O (stereo not drawn) | 6.7% (inactive)
Cc1ccc(Cl)cc1N1CCN(C(=O)c2cccc3c(=O)c(C)c(-c4ccccc4)oc23)CC1 | 31% (active)
Cc1ccc(C(=O)Nc2ccccc2-c2ccccc2)cc1S(=O)(=O)Nc1ccccc1 | 29.8% (active)
COC(=O)c1ccc(C(=O)Nc2cc(Cl)ccc2Cl)cc1NC(=O)c1ccccc1C | -6% (inactive)
Cc1ccc(-c2noc(-c3ccccc3C(=O)NCC3CCCO3)n2)cc1 (stereo not drawn) | 28% (active)
COc1ccc(Nc2nc(-c3cccnc3)nc3ccccc23)cn1 | 55.4% (active)
Cc1ccc(CNS(=O)(=O)c2ccc3c(c2)N(C)CCO3)cc1 | -8.8% (inactive)
CC(C)C1Cc2[nH][nH]c(=O)c2C(c2ccc(Cl)cc2)O1 (stereo not drawn) | -4.6% (inactive)
C#CC(C)(C)NC(=O)c1cnc(-c2ccccc2)nc1-c1ccccc1 | -0.8% (inactive)
Cc1nn(C)c(Cl)c1CN1CCC(n2nccc2NC(=O)C2CCCC2)CC1 | -2.2% (inactive)
